Reference: PubChem BioAssay

Biological target: Homeobox protein Hox-A13 (Mus musculus) (UniProt Q62424)
Assay: inhibitors of HoxA13-DNA binding, primary screen, biochemical, fluorescence polarization, labeled oligonucleotide (AID 1185)
Conditions: 15 min, higher = more signal, called active from +8 up or from −8 down

Homeobox protein Hox-A13 (Mus musculus), sequence (Q62424 whole entry, looked up): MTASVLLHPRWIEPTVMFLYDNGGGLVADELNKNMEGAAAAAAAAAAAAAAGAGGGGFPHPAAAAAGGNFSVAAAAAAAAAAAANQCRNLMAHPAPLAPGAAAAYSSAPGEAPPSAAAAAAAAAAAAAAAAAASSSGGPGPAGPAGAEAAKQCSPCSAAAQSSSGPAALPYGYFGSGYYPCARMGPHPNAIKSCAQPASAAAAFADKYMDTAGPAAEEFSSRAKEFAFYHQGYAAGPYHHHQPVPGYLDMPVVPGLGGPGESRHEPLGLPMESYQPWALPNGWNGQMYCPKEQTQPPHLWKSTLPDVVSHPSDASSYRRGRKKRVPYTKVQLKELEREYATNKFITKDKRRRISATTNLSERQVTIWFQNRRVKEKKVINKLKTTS

z-score, inactive:
CC(=O)OC[C@H]1O[C@H](CCON=C(C)CCC(=O)OC[C@H]2O[C@H](C#Cc3ccccc3)C=C[C@@H]2Oc2ccc(C)cc2)C=C[C@@H]1OC(C)=O -2.62
CCOC(=O)CCN1C(=O)[C@H]2[C@H]3[C@H](O)[C@H](O)CC(=NNC(=O)OCc4ccc(OC)cc4)[C@@H]3CC[C@H]2C1=O 0.614
CCOC(=O)[C@H](Cc1ccccc1)NC(=O)CCC1CC(OC(=O)NCc2ccc3c(c2)OCO3)CC2(CCCC(COC(=O)NCc3ccccc3)O2)O1 (stereo partly drawn) -0.513
CCOC(=O)CCN1C(=O)[C@H]2[C@H]3[C@H](O)[C@H](O)CC(=NOCc4ccccc4)[C@@H]3CC[C@H]2C1=O -4.34
C[C@H](c1ccccc1)N1C(=O)[C@H]2[C@@H]3C(=CC[C@H]2C1=O)C(=O)[C@H]1O[C@H]1[C@H]3O -6.83
O=C1C[C@@H](O)[C@@H](O)[C@@H]2[C@@H]3C(=O)N(C4CCCCC4)C(=O)[C@@H]3CC[C@H]12 0.34
O=C1CCCC2OC12C(O)CCc1ccccc1 (stereo not drawn) -0.663
O=C1[C@H]2[C@H]3[C@H](O)[C@H](O)CC(=NOCc4ccccc4)[C@H]3CC[C@H]2C(=O)N1c1ccc(F)cc1F 1.02
